Shown are actives, neighbours in structure and some others; about 4% of the full set was active somewhere.
CSC inhib – cancer stem cell viability inhibitors, primary screen, luminescence | cancer stem cell-like cells viability | inhibition, % at 7.5 µM | 300,000 tested, 1.1% active | AID 2717, 2010; in the data active = inhibition above about 75%; tested in HMLE shEcad cells
Gli-Sufu antag – Gli-Sufu pathway antagonists, primary screen, luciferase luminescence, Sufu-KO-LIGHT cells, uHTS | inhibition, % at 5 µM | 340,000 tested, 0.74% active | Sufu-KO-LIGHT fibroblasts, Gli luciferase reporter luminescence;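 active = inhibition above about 55%, limit read from the data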;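 also: 0% = DMSO-treated cells and 100% = wells with medium but no cells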
PAX8 reporter – inhibitors of PAX8-driven TPO luciferase reporter, primary screen, RMG-I cells, single concentration; 360,000 tested, 1.2% active; SteadyGlo, 24 h; inhibition, % at 12.6 µM;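 active = mean replicate inhibition at least 60% with every replicate also reaching 60%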;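 also: luciferase light reporting Pax8 driven TPO promoter activity; plate controls were median of neutral control wells for no effect and mitoxantrone controls for full effect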
Mdm2 MdmX PPI – inhibitors of human Mdm2-MdmX association, primary screen, cell-based, luminescence, split luciferase, SaOS-2, uHTS | Protein Mdm4 (Homo sapiens) + E3 ubiquitin-protein ligase Mdm2 (Homo sapiens), … | SaOS-2 split-luciferase Mdm2/MdmX complementation | inhibition, % at 8 µM | 330,000 tested, 3% active;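 active = inhibition of at least 50% at 8 µM in the primary screen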
Target sequence (O15151 whole entry, looked up): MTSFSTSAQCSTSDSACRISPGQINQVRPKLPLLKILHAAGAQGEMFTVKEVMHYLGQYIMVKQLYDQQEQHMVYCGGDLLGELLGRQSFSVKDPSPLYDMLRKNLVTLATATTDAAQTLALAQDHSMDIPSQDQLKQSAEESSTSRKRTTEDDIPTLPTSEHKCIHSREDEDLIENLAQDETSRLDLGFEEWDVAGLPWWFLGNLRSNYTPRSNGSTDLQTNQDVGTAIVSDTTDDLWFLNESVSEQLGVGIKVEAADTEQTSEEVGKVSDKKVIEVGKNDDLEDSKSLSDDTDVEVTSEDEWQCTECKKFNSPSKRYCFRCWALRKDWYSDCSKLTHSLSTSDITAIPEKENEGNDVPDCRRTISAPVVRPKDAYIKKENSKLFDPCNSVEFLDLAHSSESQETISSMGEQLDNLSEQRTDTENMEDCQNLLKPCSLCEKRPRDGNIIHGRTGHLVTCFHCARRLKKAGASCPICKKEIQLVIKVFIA
Target sequence (Q00987 whole entry, looked up): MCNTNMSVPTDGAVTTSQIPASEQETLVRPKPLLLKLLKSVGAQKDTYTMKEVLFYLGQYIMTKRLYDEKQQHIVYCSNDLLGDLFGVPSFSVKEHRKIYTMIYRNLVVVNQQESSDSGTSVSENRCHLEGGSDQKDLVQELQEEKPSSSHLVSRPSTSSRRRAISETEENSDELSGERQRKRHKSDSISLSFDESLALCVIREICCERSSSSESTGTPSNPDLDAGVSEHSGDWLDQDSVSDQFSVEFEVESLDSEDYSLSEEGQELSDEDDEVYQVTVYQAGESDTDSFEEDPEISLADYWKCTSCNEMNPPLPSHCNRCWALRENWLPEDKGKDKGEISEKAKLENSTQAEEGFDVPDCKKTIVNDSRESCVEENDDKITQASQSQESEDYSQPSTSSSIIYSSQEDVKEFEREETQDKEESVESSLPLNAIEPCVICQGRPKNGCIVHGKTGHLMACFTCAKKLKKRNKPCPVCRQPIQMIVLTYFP
Beta cell apopt – inhibitors of cytokine-induced beta cell apoptosis, primary screen, luminescence. protection from apoptosis, % (concentration not given with the values). INS-1E cytokine-induced death, ATP luminescence, 48 h; percent of positive-control rescue, neutral wells zero. AID 435005, 2010. 300,000 tested, 0.8% active;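 active = Every replicate reaches about 75%, or at least half do and their mean reaches it too, limit read from the data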;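 also: 0% = cytokine-treated negative control wells and 100% = positive control rescue; higher means more ATP so stronger rescue from cytokine killing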
Shn3 3UTR inh – reduction of Shn3 3'UTR firefly luciferase signal, primary screen, Schnurri-3 inhibitor project, cell-based, Clone20 osteoblasts, set 2 | Clone20 osteoblast Shn3 3'UTR firefly luciferase, 24 h | inhibition, % at 12.5 µM | 360,000 tested, 0.52% active | AID 588674, 2011;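 active = mean inhibition of at least 75% with every replicate also reaching 75%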;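 also: 0% = median of neutral control wells and 100% = pilot-screen positive control compound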
Mdm2 MdmX conf – Mdm2-MdmX complex disruptors, retested hits, confirmation, luminescence, single concentration | shares compounds with Mdm2 MdmX PPI | Mdm2-MdmX binding, luminescent assay | inhibition, % at 8 µM | 10,000 tested, 55% active; in the data active = inhibition above about 40%
Full FLuc ctr – full-length luciferase signal inhibition, confirmation, counter-screen for Mdm2/MdmX interaction inhibitor project, cell-based, single concentration, SaOS-2; SaOS-2 full-length luciferase counterscreen, luminescence; 6,200 tested, 77% active; inhibition, % at 8 µM; shares compounds with Mdm2 MdmX PPI;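 active = mean inhibition at 8 µM reaching about 37%, which flags the compound as non-specific, limit read from the data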;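 also: p53-null SaOS-2 cells with luciferase driven by a doxycycline-inducible promoter; compound on cells about two nights before reading with doxycycline added after day one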
Numbers without * were called inactive; ? = inconclusive; . = not tested or not shown.

SMILES | CSC inhib | Gli-Sufu antag | PAX8 reporter | Mdm2 MdmX PPI | Beta cell apopt | Shn3 3UTR inh | Mdm2 MdmX conf | Full FLuc ctr
COc1ccc(NC(=O)Nc2ccc3c(c2)C(=O)N([C@@H](C)CO)C[C@H](C)[C@H](CN(C)C(=O)C2CCCCC2)OCCCC[C@H](C)O3)cc1 | . | . | 11 | . | . | . | . | .
Cc1cc(N2CCCC2)nc2ccc(NC(=S)NCCCN3CCC(C)CC3)cc12 | 2 | 26 | 2 | 100* | 9 | 15 | 39 | 49*
COc1ccc2[nH]cc(C(=O)CCl)c2c1 | 39 | 2 | 28 | 95* | -68 | -53 | 100* | 51*
O=C(c1nn2c(C(F)(F)F)cc(-c3ccco3)nc2c1Br)N1CCCc2ccccc21 | 68 | 1 | . | 57* | 6 | 25 | 44* | 48*
O=C1c2ccccc2S(=O)(=O)c2cc(C(=O)N3CCN(c4ccc(Cl)cn4)CC3)ccc21 | 3 | -3 | 8 | -24 | 2 | -21 | . | .
O=C(Nc1ccc(OCC(F)(F)C(F)F)c(C(F)(F)F)c1)c1ccc(Cl)cc1 | ? | -6 | . | 92* | 79* | 78 | 85* | 34
CCOc1ccc2nc(N(CCN(C)C)C(=O)c3cc4ccccc4cc3OC)sc2c1 | -9 | 22 | . | 44 | 0 | 0 | . | .
COc1ccc2c3c(n(C)c2c1)[C@@H](CO)N(C(=O)Cc1ccccc1)CC31CN(C)C1 | . | . | -32 | . | . | . | . | .
COc1ccc(Nc2nc(C)cc(-c3cc(-c4ccccc4)on3)n2)cc1 | -5 | -11 | -44 | 68* | -6 | -12 | 50* | 83*
CC(C)C(=O)NC(c1ccc(Cl)cc1Cl)c1ccc2cccnc2c1O (stereo not drawn) | 100* | 28 | 60 | 84* | . | 87* | 91* | 22
COc1c(Cl)cnn(-c2ccccc2)c1=O | -13 | 5 | 7 | 27 | 5 | 10 | . | .
Oc1cc(-c2ccncc2)cc2cccnc12 | . | 50 | 6 | 91* | 46 | 89* | 66* | 52*
CC(C)NC(=O)N(C)C[C@H]1OCCCC[C@H](C)Oc2ccc(NC(=O)c3ccccc3)cc2C(=O)N([C@@H](C)CO)C[C@H]1C | . | . | 2 | . | . | . | . | .
CN=c1scc(-c2cccs2)n1/N=C/c1ccccc1O | -8 | 81* | 118* | 95* | 10 | 90* | 96* | 13
CN(C)c1ccc(/C=C/c2nc3ccccc3s2)cc1 | 55 | 22 | . | 64* | 19 | 85 | -42 | .
COc1ccc2[nH]c3nc(SCC(=O)Nc4ccc5c(c4)OCO5)nnc3c2c1 | . | 5 | 13 | 66* | 1 | 24 | 6 | .
Cc1ccc(C(=O)Nc2nc3ccccc3[nH]2)cc1 | 13 | 3 | 81* | 64* | 30 | 32 | 49* | 58*
O=C(Nc1cccc(Cl)c1)Nc1nnc(CC2=CCCCC2)s1 | 30 | -6 | -11 | 80* | 35 | 16 | 43* | 88*
CN1CCN(C2=Cc3cc(Cl)ccc3Sc3cc(F)ccc32)CC1 | 113* | 1 | . | 51* | . | -47 | 17 | .
Oc1ccc(Br)cc1-c1cc(-c2ccc(Cl)cc2)n[nH]1 | 53 | -1 | . | 85* | 92* | -9 | 32 | 6
Cc1noc(C)c1NC(=O)Nc1ccc2c(c1)CC(=O)N([C@H](C)CO)C[C@H](C)[C@@H](CN(C)S(=O)(=O)c1cn(C)cn1)O2 | . | . | -7 | . | . | . | . | .
CC1=C(C(=O)OCc2ccc3c(c2)OCO3)C(c2ccccc2OCc2ccccc2)NC(=O)N1 (stereo not drawn) | 19 | 10 | . | 33 | -1 | 29 | . | .
CN(C)CC(=O)Nc1ccc2c(c1)[C@@H]1C[C@H](CC(=O)N3CCc4ccccc4C3)O[C@@H](CO)[C@@H]1O2 | . | . | -6 | . | . | . | . | .
Oc1cccc(NC(=S)N=Nc2c(O)[nH]c3ccc(Br)cc23)c1 | 30 | -1 | 1 | 56* | 7 | -5 | 46* | 57*
COc1ccc(OCCSCc2nnc(NC(=O)Nc3ccc(Cl)cc3)s2)cc1 | 21 | -2 | 4 | 63* | 16 | -8 | 3 | .
SMILES | CSC inhib | Gli-Sufu antag | PAX8 reporter | Mdm2 MdmX PPI | Beta cell apopt | Shn3 3UTR inh | Mdm2 MdmX conf | Full FLuc ctr
CCCN1C[C@@H](C)[C@H](OC)CN(C)C(=O)c2cc(NC(=O)c3ccc4c(c3)OCO4)ccc2OC[C@H]1C | . | . | 16 | . | . | . | . | .
C[C@@H]1CN([C@H](C)CO)C(=O)c2cccc(NC(=O)C3CC3)c2O[C@@H]1CN(C)S(=O)(=O)c1cn(C)cn1 | . | . | 4 | . | . | . | . | .
COc1ccc(/C=N/n2cnc3c([nH]c4ccc(F)cc43)c2=O)cc1CN1CCCC1 | 36 | 14 | 11 | 100* | 6 | -8 | 57* | 51*
CC1CCN(S(=O)(=O)c2ccc(C(=O)Nc3nnc(-c4ccco4)o3)cc2)CC1 | 17 | -5 | 8 | 54* | 9 | 17 | 48* | 34
Cc1ccc(NC(=O)c2nc[nH]c2C(=O)NCCN(CCNC(=O)c2[nH]cnc2C(=O)Nc2ccc(C)cc2)CCNC(=O)c2[nH]cnc2C(=O)Nc2ccc(C)cc2)cc1 | 46 | 3 | 3 | 90* | -6 | 19 | 76* | 38*
CNC[C@@H]1Oc2ccc(NS(=O)(=O)c3ccccc3)cc2CC(=O)N([C@@H](C)CO)C[C@H]1C | . | . | -10 | . | . | . | . | .
COc1ccc(CCn2c(C3CCCCC3)nc3c(c(=O)c4ccccc4n3C)c2=O)cc1 | ? | 5 | 40 | 81* | . | 26 | 50* | 45*
COCC(=O)N1C[C@@H](C)[C@H](OC)CN(C)C(=O)c2ccc(NC(=O)c3cc(C)on3)cc2OC[C@H]1C | . | . | -19 | . | . | . | . | .
COc1cc(OC)c2c(-c3cccc(-c4ccc(OC(F)(F)F)cc4)c3)cc(=O)oc2c1 | . | 1 | -4 | 18 | . | 4 | . | .
c1ccc(OCCOCCN2CCN(C(c3ccccc3)c3ccccc3)CC2)cc1 | 1 | . | 22 | 52* | 1 | 25 | 15 | .
CCOC(=O)CSC1=C(C#N)C(c2ccc(C)s2)CC(=O)N1 (stereo not drawn) | . | 48 | . | 61* | . | 23 | 62* | 67*
Cc1cc(C)cc(NC(=O)CCn2c(=O)c3cccn3c3ccccc32)c1 | -3 | 15 | 35 | 56* | 3 | 39 | 50* | 52*
C[C@@H]1CN([C@@H](C)CO)C(=O)c2cc(NC(=O)Nc3cccc4ccccc34)ccc2O[C@@H]1CN(C)Cc1ccccc1 | . | . | 14 | . | . | . | . | .
CNC[C@H](CC1CCCCC1)NC[C@H](Cc1ccccc1)NCCC12CC3CC(CC(C3)C1)C2 | -18 | -11 | 77* | 100* | 114* | 98* | 100* | 52*
O=C(CCN1C(=O)c2ccccc2S1(=O)=O)Nc1ccc2c(c1)OCCO2 | 8 | -2 | . | 9 | 6 | -1 | . | .
